A number with no mark means an inactive call. This is one part of the list. Activity calls are given as the source filed them.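 Rule for the calls, unless noted: active = inhibition above the hit cutoff set in the earlier primary screen (cut at about 27% in these data); inactive = the rest.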
How the values were obtained:
[1] = biological target: Protein phosphatase methylesterase 1 (Homo sapiens) (UniProt Q9Y570); assay: human PME-1 methylesterase inhibition confirmation – biochemical, fluorescence polarization, FP-Rh probe, triplicate (AID 2171); details: recombinant PME-1, FP-Rh probe fluorescence polarization; at 5.9 µM; hits give high values;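 note: 0% = enzyme with DMSO and 100% = wells lacking PME-1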
Chain of Protein phosphatase methylesterase 1 (Homo sapiens) (Q9Y570 whole entry, looked up, the tested form may be a part): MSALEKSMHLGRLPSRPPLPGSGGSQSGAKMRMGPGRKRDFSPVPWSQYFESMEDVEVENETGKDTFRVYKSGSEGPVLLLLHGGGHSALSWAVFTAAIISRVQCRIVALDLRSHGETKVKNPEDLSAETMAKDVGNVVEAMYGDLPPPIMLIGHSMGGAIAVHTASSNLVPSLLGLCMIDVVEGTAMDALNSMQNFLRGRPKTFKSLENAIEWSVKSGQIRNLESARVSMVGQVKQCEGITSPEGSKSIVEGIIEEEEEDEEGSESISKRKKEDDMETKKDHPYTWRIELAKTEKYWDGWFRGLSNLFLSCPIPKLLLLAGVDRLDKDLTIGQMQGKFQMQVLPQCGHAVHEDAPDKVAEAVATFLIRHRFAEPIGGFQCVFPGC

[2] = biological target: Nuclear receptor coactivator 1 (Homo sapiens) (UniProt Q15788); assay: NCOA1 GAL4-fusion reporter inhibition – cell-based, luminescence, quadruplicate, confirmation (AID 588820;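 active = mean inhibition above 46.68%, the untreated control wells mean plus 3 SD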;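 note: 0% = DMSO wells and 100% = gossypol 36 µM treated wells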); details: HEK293 GAL4-SRC1 luciferase reporter, at 3.6 µM, hits give high values
Chain of Nuclear receptor coactivator 1 (Homo sapiens) (Q15788 whole entry, looked up, the tested form may be a part): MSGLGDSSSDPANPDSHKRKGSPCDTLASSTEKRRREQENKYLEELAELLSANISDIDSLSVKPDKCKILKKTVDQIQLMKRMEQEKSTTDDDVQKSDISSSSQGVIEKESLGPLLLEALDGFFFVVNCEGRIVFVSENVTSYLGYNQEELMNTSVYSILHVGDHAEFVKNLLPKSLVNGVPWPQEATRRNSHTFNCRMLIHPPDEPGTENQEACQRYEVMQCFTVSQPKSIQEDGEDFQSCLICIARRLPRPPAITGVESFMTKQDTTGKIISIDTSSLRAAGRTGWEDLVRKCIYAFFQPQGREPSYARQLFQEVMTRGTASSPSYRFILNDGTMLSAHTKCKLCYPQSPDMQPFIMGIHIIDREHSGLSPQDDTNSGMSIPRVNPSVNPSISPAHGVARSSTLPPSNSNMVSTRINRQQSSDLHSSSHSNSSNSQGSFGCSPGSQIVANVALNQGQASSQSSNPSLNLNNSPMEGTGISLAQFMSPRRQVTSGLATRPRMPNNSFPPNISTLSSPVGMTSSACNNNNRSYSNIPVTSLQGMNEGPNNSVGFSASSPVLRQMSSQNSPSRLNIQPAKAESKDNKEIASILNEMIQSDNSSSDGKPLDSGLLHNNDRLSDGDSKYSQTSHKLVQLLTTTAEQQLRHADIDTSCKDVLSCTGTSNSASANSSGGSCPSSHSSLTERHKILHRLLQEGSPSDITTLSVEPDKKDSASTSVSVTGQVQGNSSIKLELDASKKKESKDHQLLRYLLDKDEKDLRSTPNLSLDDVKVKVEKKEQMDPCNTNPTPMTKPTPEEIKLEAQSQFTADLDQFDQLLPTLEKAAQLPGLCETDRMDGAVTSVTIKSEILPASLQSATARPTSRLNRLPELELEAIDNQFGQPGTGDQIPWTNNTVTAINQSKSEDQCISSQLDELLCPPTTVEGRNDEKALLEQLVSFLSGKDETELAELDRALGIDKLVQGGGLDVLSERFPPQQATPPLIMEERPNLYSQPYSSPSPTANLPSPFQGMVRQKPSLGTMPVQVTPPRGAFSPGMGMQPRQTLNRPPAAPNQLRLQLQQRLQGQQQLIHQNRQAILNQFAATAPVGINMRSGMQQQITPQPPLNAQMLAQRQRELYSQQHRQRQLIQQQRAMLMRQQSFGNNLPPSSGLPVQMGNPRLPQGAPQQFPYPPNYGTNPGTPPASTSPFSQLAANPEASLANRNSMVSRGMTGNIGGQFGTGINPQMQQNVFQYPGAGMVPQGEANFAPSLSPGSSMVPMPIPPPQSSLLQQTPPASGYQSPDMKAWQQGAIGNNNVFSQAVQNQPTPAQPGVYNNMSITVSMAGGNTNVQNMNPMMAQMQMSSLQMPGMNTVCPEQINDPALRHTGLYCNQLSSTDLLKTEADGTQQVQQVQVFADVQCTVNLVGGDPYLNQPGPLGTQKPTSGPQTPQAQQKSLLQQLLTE

[3] = repression of VP16-driven luciferase reporter – cell-based, luminescence, high throughput, counter-screen for SRC1 inhibitor project (AID 588824; in the data active = inhibition above about 25%); details: cell-based VP16 transactivation luciferase luminescence; at 3.6 µM; hits give high values
[4] = biological target: Nuclear receptor coactivator 3 (Homo sapiens) (UniProt Q9Y6Q9); assay: NCOA3 GAL4-fusion reporter inhibition – cell-based, luminescence, quadruplicate, confirmation (AID 588792;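 active = mean inhibition over 43.08%, the solvent-only control mean plus 3 SD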;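 note: 0% = DMSO treated cells and 100% = gossypol at 36 µM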); details: HEK293 GAL4-SRC3 luciferase reporter, at 3.6 µM, hits give high values
[5] = tested on: transactivating tegument protein VP16 (Human herpesvirus 1), Gal4-VP16 luciferase reporter; assay: repression of VP16-driven luciferase reporter – cell-based, luminescence, high throughput, counter-screen for SRC3 inhibitor project (AID 588794; in the data active = inhibition above about 30%); details: mammalian cells, at 3.6 µM, hits give high values
[6] = tested on: transactivating tegument protein VP16 (Human herpesvirus 1); assay: compounds suppressing VP16-driven luciferase signal – cell-based, luminescence, single concentration, counter-screen for SRC2 inhibitor project (AID 652007; in the data active = inhibition above about 36%); details: cell-based VP16 transactivation luciferase reporter, at 8.9 µM, hits give high values
[7] = biological target: Nuclear receptor coactivator 2 (Homo sapiens) (UniProt Q15596); assay: inhibition of GAL4-SRC2 driven luciferase expression – cell-based, luminescence, HEK293, triplicate, confirmation (AID 652008;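 active = mean inhibition above 46.5%, the solvent-only control mean plus 3 SD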;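 note: 0% = DMSO-treated cells and 100% = Gossypol at 36 µM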); details: HEK293 GAL4-SRC2 luciferase reporter, at 8.9 µM, hits give high values
Chain of Nuclear receptor coactivator 2 (Homo sapiens) (Q15596 whole entry, looked up, the tested form may be a part): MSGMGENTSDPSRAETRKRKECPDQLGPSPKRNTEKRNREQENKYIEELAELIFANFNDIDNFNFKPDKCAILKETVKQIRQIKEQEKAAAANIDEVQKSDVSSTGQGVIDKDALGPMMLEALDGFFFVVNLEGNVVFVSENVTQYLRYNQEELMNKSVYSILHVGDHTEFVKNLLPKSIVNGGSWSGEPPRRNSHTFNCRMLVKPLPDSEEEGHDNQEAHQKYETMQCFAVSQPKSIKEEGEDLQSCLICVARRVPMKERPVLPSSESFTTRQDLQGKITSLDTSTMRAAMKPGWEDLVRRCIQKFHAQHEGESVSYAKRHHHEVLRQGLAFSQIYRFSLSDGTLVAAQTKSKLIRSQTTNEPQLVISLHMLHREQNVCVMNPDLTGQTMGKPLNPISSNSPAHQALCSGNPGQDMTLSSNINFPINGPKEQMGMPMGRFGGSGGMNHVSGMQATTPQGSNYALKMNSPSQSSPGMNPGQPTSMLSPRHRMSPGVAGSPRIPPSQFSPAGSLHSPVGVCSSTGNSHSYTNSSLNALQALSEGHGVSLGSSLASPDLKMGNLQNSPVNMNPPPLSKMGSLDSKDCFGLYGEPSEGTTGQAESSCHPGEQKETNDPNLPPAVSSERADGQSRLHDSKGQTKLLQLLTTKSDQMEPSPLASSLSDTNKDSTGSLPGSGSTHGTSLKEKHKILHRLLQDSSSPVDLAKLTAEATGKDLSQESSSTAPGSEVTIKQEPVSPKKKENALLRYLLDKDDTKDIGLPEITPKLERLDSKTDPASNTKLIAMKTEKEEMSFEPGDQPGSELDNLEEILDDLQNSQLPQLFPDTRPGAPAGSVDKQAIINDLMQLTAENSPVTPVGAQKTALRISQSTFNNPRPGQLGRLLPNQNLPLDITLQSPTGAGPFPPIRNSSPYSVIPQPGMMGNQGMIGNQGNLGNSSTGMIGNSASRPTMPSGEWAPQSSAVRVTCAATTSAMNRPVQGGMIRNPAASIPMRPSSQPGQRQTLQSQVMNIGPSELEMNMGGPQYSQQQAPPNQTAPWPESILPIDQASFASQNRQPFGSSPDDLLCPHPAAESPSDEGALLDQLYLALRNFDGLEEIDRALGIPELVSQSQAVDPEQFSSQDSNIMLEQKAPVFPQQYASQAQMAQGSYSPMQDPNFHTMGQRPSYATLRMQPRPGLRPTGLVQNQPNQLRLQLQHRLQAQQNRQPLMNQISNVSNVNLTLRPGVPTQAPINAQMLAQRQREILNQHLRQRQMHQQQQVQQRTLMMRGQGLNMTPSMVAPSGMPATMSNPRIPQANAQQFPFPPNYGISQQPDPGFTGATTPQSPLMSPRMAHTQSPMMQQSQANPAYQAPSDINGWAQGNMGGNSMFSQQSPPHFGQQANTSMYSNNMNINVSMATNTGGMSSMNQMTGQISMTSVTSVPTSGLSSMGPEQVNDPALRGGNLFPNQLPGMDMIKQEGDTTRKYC

[8] = StAR promoter reporter inhibitors, counter-screen for LRH-1 inverse agonist project, cell-based, luminescence, high throughput (AID 651611; in the data active = inhibition above about 28%); details: StAR promoter luciferase reporter counterscreen, at 3.6 µM, hits give high values
[9] = biological target: Nuclear receptor subfamily 5 group A member 2 (Homo sapiens) (UniProt O00482); assay: NR5A2 activity suppression in reporter cells – cell-based, luminescence, confirmation (AID 651613; in the data active = inhibition above about 42%;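 note: HEK293T cells co-transfected with LRH-1 and StAR promoter luciferase reporter; 0% = vehicle wells and 100% = parental cells lacking receptor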); details: cell-based LRH-1 luciferase reporter, inverse agonism; at 3.6 µM; hits give high values
Chain of Nuclear receptor subfamily 5 group A member 2 (Homo sapiens) (O00482 whole entry, looked up): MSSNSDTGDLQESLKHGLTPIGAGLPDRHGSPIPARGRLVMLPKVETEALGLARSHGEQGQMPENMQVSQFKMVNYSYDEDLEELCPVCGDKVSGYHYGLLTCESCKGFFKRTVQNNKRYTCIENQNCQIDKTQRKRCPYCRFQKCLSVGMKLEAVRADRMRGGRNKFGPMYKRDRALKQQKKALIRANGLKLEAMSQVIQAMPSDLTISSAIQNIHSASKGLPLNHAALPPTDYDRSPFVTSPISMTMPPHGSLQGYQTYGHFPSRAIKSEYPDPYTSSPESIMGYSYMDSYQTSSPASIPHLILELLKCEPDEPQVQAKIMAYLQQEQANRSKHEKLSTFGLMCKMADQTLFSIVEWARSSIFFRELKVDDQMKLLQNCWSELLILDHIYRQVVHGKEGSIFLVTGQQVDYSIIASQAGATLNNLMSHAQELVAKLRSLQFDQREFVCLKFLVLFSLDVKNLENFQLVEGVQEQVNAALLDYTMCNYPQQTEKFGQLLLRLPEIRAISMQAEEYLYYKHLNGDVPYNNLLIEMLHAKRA

[10] = biological target: Steroidogenic factor 1 (Homo sapiens) (UniProt Q13285); assay: inverse agonism at SF1 nuclear receptor – cell-based, luminescence, high throughput, counter-screen for LRH-1 inverse agonist project (AID 651614; in the data active = inhibition above about 44%;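 note: cells cotransfected with StAR promoter reporter and SF1 expression vector; 0% = vehicle on cells with receptor and 100% = vehicle on cells lacking receptor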); details: cell-based SF1 luciferase reporter, at 3.6 µM, hits give high values
Chain of Steroidogenic factor 1 (Homo sapiens) (Q13285 whole entry, looked up, the tested form may be a part): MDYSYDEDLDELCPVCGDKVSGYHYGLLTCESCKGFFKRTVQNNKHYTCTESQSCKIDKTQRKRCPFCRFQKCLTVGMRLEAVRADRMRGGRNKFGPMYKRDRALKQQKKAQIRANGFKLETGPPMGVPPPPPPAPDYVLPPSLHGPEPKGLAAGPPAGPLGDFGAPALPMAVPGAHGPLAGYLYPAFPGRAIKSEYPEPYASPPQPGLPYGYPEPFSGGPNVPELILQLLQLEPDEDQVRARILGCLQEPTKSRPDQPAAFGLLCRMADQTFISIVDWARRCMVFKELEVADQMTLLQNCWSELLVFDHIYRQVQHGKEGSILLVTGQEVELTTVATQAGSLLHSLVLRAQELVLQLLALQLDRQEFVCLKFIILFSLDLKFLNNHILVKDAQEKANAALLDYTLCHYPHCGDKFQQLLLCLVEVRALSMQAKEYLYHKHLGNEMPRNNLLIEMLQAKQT

[11] = compounds suppressing VP16-driven luciferase signal – cell-based, luminescence, high throughput, counter-screen for LRH-1 inverse agonist project (AID 651615; in the data active = inhibition above about 33%); details: Gal4-VP16 luciferase reporter cells, at 3.6 µM, hits give high values
[12] = biological target: Glutathione S-transferase omega-1 (Homo sapiens) (UniProt P78417); assay: recombinant GSTO1 blockers, retest – biochemical, fluorescence polarization, triplicate, counter-screen for RBBP9 inhibitor project, confirmation (AID 2176;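 active = inhibition above the primary screen's cutoff, its mean inhibition plus 3 SD, cut at about 35% in these data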;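 note: loss of polarization as inhibitors block binding of rhodamine sulfonate ester activity probe; 0% = GSTO1 with DMSO and 100% = wells lacking GSTO1 enzyme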); details: recombinant GSTO1, probe fluorescence polarization; at 5.96 µM; hits give high values
Chain of Glutathione S-transferase omega-1 (Homo sapiens) (P78417 whole entry, looked up): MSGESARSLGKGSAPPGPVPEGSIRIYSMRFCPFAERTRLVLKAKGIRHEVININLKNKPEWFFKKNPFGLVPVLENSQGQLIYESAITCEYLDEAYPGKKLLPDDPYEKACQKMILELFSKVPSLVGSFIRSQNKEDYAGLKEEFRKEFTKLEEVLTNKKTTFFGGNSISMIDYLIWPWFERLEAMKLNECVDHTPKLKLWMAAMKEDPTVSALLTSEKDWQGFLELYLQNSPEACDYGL

[13] = biological target: Oxysterols receptor LXR-beta (Homo sapiens) (UniProt P55055); assay: nonspecific reporter activation via LXR – cell-based, luminescence, HEK293, H. contortus campaign, counter-screen for hcDAF-12 agonist project, confirmation (AID 743027;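 active = mean percent activation of the reporter above a cutoff set as the average over tested compounds plus their standard deviation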); details: HEK293 Gal4-LXR tk-luc reporter, 24 h, at 6.8 µM, hits give high values, normalized: DMSO 0%, positive control 100%
Chain of Oxysterols receptor LXR-beta (Homo sapiens) (P55055 whole entry, looked up, the tested form may be a part): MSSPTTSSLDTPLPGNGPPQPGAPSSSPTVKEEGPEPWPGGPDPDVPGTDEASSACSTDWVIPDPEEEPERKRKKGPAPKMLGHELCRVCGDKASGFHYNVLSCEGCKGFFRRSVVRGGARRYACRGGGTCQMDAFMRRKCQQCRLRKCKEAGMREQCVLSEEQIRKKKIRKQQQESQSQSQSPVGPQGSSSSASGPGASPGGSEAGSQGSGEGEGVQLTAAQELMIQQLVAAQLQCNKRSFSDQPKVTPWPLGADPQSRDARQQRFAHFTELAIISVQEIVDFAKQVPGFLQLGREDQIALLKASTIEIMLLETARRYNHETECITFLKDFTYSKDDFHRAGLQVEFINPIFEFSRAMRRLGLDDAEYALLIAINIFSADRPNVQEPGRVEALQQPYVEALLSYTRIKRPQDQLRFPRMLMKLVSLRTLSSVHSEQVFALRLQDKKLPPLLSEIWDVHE

[14] = tested on: Nuclear hormone receptor DAF-12 (Haemonchus contortus); assay: hcDAF-12 luciferase reporter activation, retest – cell-based, luminescence, HEK293, lit1-tk-luc, triplicate, confirmation (AID 743032;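 active = mean activation across triplicate tests above the threshold derived from the earlier primary screen, cut at about 5.5% in these data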;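 note: 0% = DMSO only wells and 100% = 3 µM Δ7-dafachronic acid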); details: HEK293 hcDAF-12 lit1-tk-luc reporter, at 6.8 µM, hits give high values, % of Δ7-dafachronic acid response
[15] = tested on: DAF-12 nuclear receptor (Heterodera glycines), GAL4-LBD fusion; assay: hgDAF-12 GAL4 fusion reporter activation, retest – cell-based, luminescence, HEK293, GAL4-LBD fusion, confirmation (AID 743050;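 active = mean activation over triplicate wells above the hit cutoff derived from the earlier primary screen, cut at about 11% in these data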;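 note: 0% = DMSO low control and 100% = 2 mM sodium butyrate high control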); details: HEK293 GAL4-hgDAF12 luciferase reporter, agonist mode; at 6.8 µM; hits give high values; percent of butyrate response
[16] = biological target: Oxysterols receptor LXR-beta (Homo sapiens) (UniProt P55055); assay: nonspecific reporter activation via LXR – cell-based, luminescence, HEK293, H. glycines campaign, counter-screen for hgDAF-12 agonist project, confirmation (AID 743051;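 active = mean activation of the triplicate above a set limit carried over from the primary screen, none filed active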); details: HEK293 Gal4-LXR luciferase reporter, 24 h; at 6.8 µM; hits give high values

With `COc1cc(OC)c2cc(C(=O)N/N=C/c3cccc(OC)c3O)[nH]c2c1` the inhibition [1] was 39.4% (active), the inhibition [2] was 17.7% and the inhibition [3] was 6.13%.
In the case of `COc1ccc(/C=C2\CN(Cc3ccccc3)C/C(=C\c3ccc(OC)c(O)c3)C2=O)cc1O`, the inhibition [1] is reported as -5.14%, the inhibition [4] is reported as 59.2% (active) and the inhibition [5] is reported as 0.48%. For the same compound, the inhibition [3] was 12.4%, the inhibition [6] was 73.1% (active) and the inhibition [7] was 22.9%.
In the case of `O=[N+]([O-])c1cccc(-c2nc(-c3cccs3)c(-c3cccs3)[nH]2)c1`, the inhibition [1] is reported as 13%, the inhibition [8] is reported as 19.7% and the inhibition [9] is reported as 55% (active). The inhibition [10] was 42.7% (active) and the inhibition [11] was -12.5%.
For `Cc1ccc(C(C)C)c(OCc2ccc(C(=O)N/N=C/c3ccc(O)c(O)c3)cc2)c1`, the inhibition [1] was -9.52%, the inhibition [6] was -11% and the inhibition [7] was 62.6% (active).
In the case of `CCCOc1ccc(/C=N/NC(=S)Nc2ccccc2[N+](=O)[O-])c(O)c1`, the inhibition [1] is reported as 27.9% (active), the inhibition [6] is reported as 74.5% (active) and the inhibition [7] is reported as 84% (active).
Work on `CCN(C(=O)COC(=O)c1cc(NS(=O)(=O)c2ccc(Cl)c([N+](=O)[O-])c2)ccc1O)C1CCCCC1` yielded an inhibition [12] of 32.6%.
In the case of `COc1cccc(-c2nc(NC(C)C)c3ccccc3n2)c1O`, the inhibition [1] is reported as 23.6%, the inhibition [8] is reported as 21.2% and the inhibition [9] is reported as 46.5% (active). The inhibition [10] was 57% (active) and the inhibition [11] was -1.3%.
With `CCCn1nc([N+](=O)[O-])c(C(C#N)c2nc3ccccc3s2)c(Cl)c1=O` (configuration not stated) the inhibition [1] was 28.7% (active), the inhibition [6] was 20.4% and the inhibition [7] was 20.3%.
For `COc1cccc(/C=N/NC(=O)c2[nH]c(C)c(C(=O)N/N=C/c3cccc(OC)c3O)c2C)c1O`, the inhibition [1] was -31.6%, the inhibition [8] was 42.2% (active) and the inhibition [9] was 24.8%. It also gave an inhibition [10] of 17.4% and an inhibition [11] of 25.2%.
With `CN(c1ccccc1)S(=O)(=O)c1ccc(NC(=O)c2nc(S(C)(=O)=O)ncc2Cl)cc1` the inhibition [1] was 24.2%, the inhibition [6] was 94.3% (active) and the inhibition [7] was 77.3% (active).
With `COc1cccc(/C=N/NC(=O)c2cc3c(OC)ccc(OC)c3[nH]2)c1O` the inhibition [1] was 32.6% (active), the inhibition [2] was 28.5% and the inhibition [3] was 29.7% (active). For the same compound, the inhibition [6] was -23.7% and the inhibition [7] was 28.4%.
In the case of `COc1cc(/C=N/Nc2nc3ccccc3s2)ccc1O`, the inhibition [1] is reported as 57.7% (active), the activation [13] is reported as 1.25% and the activation [14] is reported as 12.4% (active). For the same compound, the activation [15] was 18.2% (active) and the activation [16] was 0.97%.

From PubChem BioAssay
